# From the supplement of paper PMC8728848
# Shown is part of a subset that was picked to be rich in the strongest signals.
# B1: SfaEH (Escherichia coli), Q1RDG5 (protein)
# chain: LLCRNNQTGQVFNSGDTSFRVNVSPVVQYDKSISVLDLSQLVSCQNEDSTGQNYDYLKILKGSGFSPALDTKTYGRLDFTSRPTGYARQLPLQFDLQVTEAFYQYGVWKPFPAKLYLYPAPGVFGKVINNGDLLATLYVNKFSTKGQEAGERNFTWRFYATNDVYIQTGTCRVSSNNVKVDLPSYPGGPVTVPLTVRCDQTQSVSYTLSGPVTGSGNTVFANTAASGSGGVGIQLSDNVGPVPAGQPRSLGQVGSSPVSLGLKASYALTGQASPTPGAVQSVINVTFSYN
# Assays:
# Assay in all cases: glycan array binding signal (z-score within array); higher = stronger binding
# Conditions in all cases: glycan notation: IUPAC condensed, linker removed
# [1] = molecular target: Glc(a1-4)Glc(a1-4)Glc(a1-4)Glc
# Procedure, shortened: (§1)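 The Consortium for Functional Glycomics database supplied 3228 glycan arrays, of which those lacking an available protein sequence were dropped. The binding signal, a within-array Z-score, was averaged across arrays of the same protein sequence and across linkers. Negative scores can be read as non-binding.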
# [2] = molecular target: GlcNAc(a1-4)Gal(b1-3)GlcNAc
# Procedure, shortened: as §1
# [3] = molecular target: GlcNAc(a1-4)Gal(b1-4)GlcNAc(b1-3)Gal(b1-4)Glc
# Procedure, shortened: as §1
# [4] = molecular target: GlcNAc(b1-2)Man(a1-3)[GlcNAc(b1-2)Man(a1-6)]Man(b1-4)GlcNAc(b1-4)GlcNAc
# Procedure, shortened: as §1
# [5] = molecular target: GlcNAc(b1-2)[GlcNAc(b1-6)]Man(a1-6)[GlcNAc(b1-2)Man(a1-3)]Man(b1-4)GlcNAc(b1-4)GlcNAc
# Procedure, shortened: as §1
# [6] = molecular target: GlcNAc(b1-3)Gal(b1-4)GlcNAc(b1-2)[GlcNAc(b1-3)Gal(b1-4)GlcNAc(b1-6)]Man(a1-6)[GlcNAc(b1-3)Gal(b1-4)GlcNAc(b1-2)Man(a1-3)]Man(b1-4)GlcNAc(b1-4)GlcNAc
# Procedure, shortened: as §1
# [7] = molecular target: GlcNAc(b1-3)Gal(b1-4)GlcNAc(b1-3)[GlcNAc(b1-3)Gal(b1-4)GlcNAc(b1-3)]GalNAc
# Procedure, shortened: as §1
# [8] = molecular target: Man(a1-2)Man(a1-3)[Man(a1-2)Man(a1-6)]Man(a1-6)[Man(a1-2)Man(a1-2)Man(a1-3)]Man
# Procedure, shortened: as §1
# Man(b1-4)GlcNAc = molecular target: Man(b1-4)GlcNAc
# Procedure, shortened: as §1
# [9] = molecular target: Neu5Ac(a2-3)Gal(b1-3)GlcNAc(b1-2)Man(a1-3)[Neu5Ac(a2-3)Gal(b1-3)GlcNAc(b1-2)Man(a1-6)]Man(b1-4)GlcNAc(b1-4)GlcNAc
# Procedure, shortened: as §1
# [10] = molecular target: Neu5Ac(a2-3)Gal(b1-3)GlcNAc(b1-4)Gal(b1-4)Glc
# Procedure, shortened: as §1
# [11] = molecular target: Neu5Ac(a2-3)Gal(b1-4)GlcNAc(b1-3)Gal(b1-4)GlcNAc(b1-3)Gal(b1-4)GlcNAc
# Procedure, shortened: as §1
# [12] = molecular target: Neu5Ac(a2-3)Gal(b1-4)GlcNAc(b1-6)[Gal(b1-3)]GalNAc
# Procedure, shortened: as §1
# [13] = molecular target: Neu5Ac(a2-3)Gal(b1-4)[Fuc(a1-3)]GlcNAc(b1-3)Gal(b1-4)[Fuc(a1-3)]GlcNAc(b1-3)Gal(b1-4)[Fuc(a1-3)]GlcNAc
# Procedure, shortened: as §1
# [14] = molecular target: Neu5Ac(a2-3)[Neu5Ac(a2-6)]GalNAc
# Procedure, shortened: as §1
# [15] = molecular target: Neu5Ac(a2-6)Gal(b1-4)GlcNAc(b1-2)[Neu5Ac(a2-6)Gal(b1-4)GlcNAc(b1-6)]Man(a1-6)[Neu5Ac(a2-6)Gal(b1-4)GlcNAc(b1-2)Man(a1-3)][GlcNAc(b1-4)]Man(b1-4)GlcNAc(b1-4)GlcNAc
# Procedure, shortened: as §1
# [16] = molecular target: Neu5Ac(a2-6)Gal(b1-4)GlcNAc(b1-3)Gal(b1-3)GlcNAc
# Procedure, shortened: as §1
# [17] = molecular target: Neu5Ac(a2-6)Gal(b1-4)GlcNAc(b1-3)Gal(b1-4)GlcNAc(b1-6)[Gal(b1-3)]GalNAc
# Procedure, shortened: as §1
# [18] = molecular target: Neu5Ac(a2-6)Gal(b1-4)GlcNAc(b1-3)Gal(b1-4)[Fuc(a1-3)]GlcNAc(b1-3)Gal(b1-4)[Fuc(a1-3)]GlcNAc
# Procedure, shortened: as §1
# [19] = molecular target: Neu5Ac(a2-6)Gal(b1-4)GlcNAc(b1-3)[Neu5Ac(a2-6)Gal(b1-4)GlcNAc(b1-6)]GalNAc
# Procedure, shortened: as §1
# [20] = molecular target: Neu5Ac(a2-6)Gal(b1-4)GlcNAc(b1-6)[Gal(b1-3)]GalNAc
# Procedure, shortened: as §1
# [21] = molecular target: Neu5Ac(a2-6)GlcNAc(b1-4)GlcNAc
# Procedure, shortened: as §1
# [22] = molecular target: Neu5Ac(a2-6)GlcNAc(b1-4)GlcNAc(b1-4)GlcNAc
# Procedure, shortened: as §1
# [23] = molecular target: Neu5Ac(a2-8)Neu5Ac(a2-3)Gal(b1-4)Glc
# Procedure, shortened: as §1
# [24] = molecular target: Neu5Ac(a2-8)Neu5Ac(a2-8)Neu5Ac(a2-3)Gal(b1-4)Glc
# Procedure, shortened: as §1
# [25] = molecular target: Neu5Ac(a2-8)Neu5Gc(a2-3)Gal(b1-4)GlcNAc
# Procedure, shortened: as §1
# [26] = molecular target: Neu5Gc(a2-3)Gal(b1-4)GlcNAc(b1-3)Gal(b1-4)GlcNAc(b1-2)Man(a1-3)[Neu5Gc(a2-3)Gal(b1-4)GlcNAc(b1-3)Gal(b1-4)GlcNAc(b1-2)Man(a1-6)]Man(b1-4)GlcNAc(b1-4)GlcNAc
# Procedure, shortened: as §1
# [27] = molecular target: Neu5Gc(a2-8)Neu5Gc(a2-6)Gal(b1-4)GlcNAc
# Procedure, shortened: as §1
binder,measurement,setting,value
B1,glycan array binding signal (z-score),[1],-0.651
same,glycan array binding signal (z-score),[2],-0.403
same,glycan array binding signal (z-score),[3],-0.748
same,glycan array binding signal (z-score),[4],0.345
same,glycan array binding signal (z-score),[5],-0.668
same,glycan array binding signal (z-score),[6],2.3
same,glycan array binding signal (z-score),[7],0.026
same,glycan array binding signal (z-score),[8],0.008
same,glycan array binding signal (z-score),Man(b1-4)GlcNAc,-0.49
same,glycan array binding signal (z-score),[9],-0.547
same,glycan array binding signal (z-score),[10],-0.421
same,glycan array binding signal (z-score),[11],7.11
same,glycan array binding signal (z-score),[12],2.32
same,glycan array binding signal (z-score),[13],0.9
same,glycan array binding signal (z-score),[14],3.69
same,glycan array binding signal (z-score),[15],-0.534
same,glycan array binding signal (z-score),[16],-0.233
same,glycan array binding signal (z-score),[17],0.079
same,glycan array binding signal (z-score),[18],-0.154
same,glycan array binding signal (z-score),[19],2.22
same,glycan array binding signal (z-score),[20],0.841
same,glycan array binding signal (z-score),[21],-0.508
same,glycan array binding signal (z-score),[22],1.19
same,glycan array binding signal (z-score),[23],0.69
same,glycan array binding signal (z-score),[24],0.437
same,glycan array binding signal (z-score),[25],-0.786
same,glycan array binding signal (z-score),[26],-0.442
same,glycan array binding signal (z-score),[27],2.33
